The full ranking holds about 8,300 sequences; the median of “log2 fold change of degron read counts, EGFP-low vs EGFP+ sorted cells (limma voom), compound-induced degradation” is about -1.1, and the highest 2% start at about 3.2. Many of the other results were omitted from the sample, so the highest values are more common in it than they were.
T1: CRBN, Q96SW2
T1 chain: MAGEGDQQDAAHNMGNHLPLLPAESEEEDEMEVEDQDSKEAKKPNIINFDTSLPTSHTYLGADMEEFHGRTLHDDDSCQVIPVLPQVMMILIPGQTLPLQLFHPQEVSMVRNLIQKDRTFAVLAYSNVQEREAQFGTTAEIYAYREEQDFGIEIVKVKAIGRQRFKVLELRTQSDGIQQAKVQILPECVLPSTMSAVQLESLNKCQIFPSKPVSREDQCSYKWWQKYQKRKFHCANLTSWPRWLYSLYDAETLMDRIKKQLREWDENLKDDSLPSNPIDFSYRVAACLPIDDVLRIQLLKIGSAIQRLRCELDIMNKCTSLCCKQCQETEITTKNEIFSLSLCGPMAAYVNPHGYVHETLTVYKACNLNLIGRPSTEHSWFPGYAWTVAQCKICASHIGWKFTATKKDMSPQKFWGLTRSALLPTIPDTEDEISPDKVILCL


Target: T1, CRBN, Q96SW2
Experiment: log2 fold change of degron read counts, EGFP-low vs EGFP+ sorted cells (limma voom), compound-induced degradation; higher = more compound-induced degradation of the degron-EGFP fusion; degrons are variants of IKZF1/3 zinc finger 2; compound dose not given here
Settings: Jurkat, 18 h
[1] = compound: compound 19 (5-tert-butyl-thalidomide)
[2] = compound: compound 22 (5-morpholino-thalidomide)
[3] = compound: compound 33 (diphenyl IMiD analogue)
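Further: pooled lentiviral library of zinc finger degron-EGFP fusions in mCherry-positive Jurkat cells, FACS-sorted after compound exposure, with degron abundance counted by next-generation sequencing.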

Sequence	log2 fold change of degron read counts [1]	log2 fold change of degron read counts [2]	log2 fold change of degron read counts [3]	log2 fold change of degron read counts (compound: thalidomide)
FTCPICGHQFTQKGNLLRHIKL [46F_47T_49P_50I_52G_53H_54Q_55F_67L_, Q9UKT9]	0.276	0.993	2.35	2.28
FLCDQCGASFTQKGNLLRHIKL [46F_47L_49D_50Q_52G_53A_54S_55F_67L_, Q9UKT9]	-2	-2.92	-1.43	-3.07
FMCEICGRCFTQKGNLLRHIKL [46F_47M_49E_50I_52G_53R_54C_55F_67L_, Q9UKT9]	-2.91	-2.9	-1.29	-1.79
FTCDQCGAFFTQKGNLLRHIKL [46F_47T_49D_50Q_52G_53A_54F_55F_67L_, Q9UKT9]	-2.38	-2.78	-2.11	-2.23
FQCNICGAEFTQKGNLLRHIKL [46F_47Q_49N_50I_52G_53A_54E_55F_67L_, Q9UKT9]	-1.13	0.376	1.25	3.24
FVCPICGAEFTQKGNLLRHIKL [46F_47V_49P_50I_52G_53A_54E_55F_67L_, Q9UKT9]	0.162	2.31	1.62	2.6
FQCPICGAEFTQKGNLLRHIKL [46F_47Q_49P_50I_52G_53A_54E_55F_67L_, Q9UKT9]	1.17	1.71	2.51	3.61
FSCPICGAEFTQKGNLLRHIKL [46F_47S_49P_50I_52G_53A_54E_55F_67L_, Q9UKT9]	1.92	1.11	1.41	1.11
FNCNICGAEFTQKGNLLRHIKL [46F_47N_49N_50I_52G_53A_54E_55F_67L_, Q9UKT9]	-0.383	-1.22	-0.688	-0.836
FYCNICGAEFTQKGNLLRHIKL [46F_47Y_49N_50I_52G_53A_54E_55F_67L_, Q9UKT9]	1.9	1.64	0.908	-1.03
FTCPQCGAWFTQKGNLLRHIKL [46F_47T_49P_50Q_52G_53A_54W_55F_67L_, Q9UKT9]	-1.97	-1.41	0.47	-0.222
FHCPICGHTFTQKGNLLRHIKL [46F_47H_49P_50I_52G_53H_54T_55F_67L_, Q9UKT9]	-2.42	-2.36	-1.31	-1.65
FQCNQCGHKFTQKGNLLRHIKL [46F_47Q_49N_50Q_52G_53H_54K_55F_67L_, Q9UKT9]	-3.13	-3.72	-2.89	-2.56
FICEICGRSFTQKGNLLRHIKL [46F_47I_49E_50I_52G_53R_54S_55F_67L_, Q9UKT9]	-2.87	-2.13	-1.31	-0.772
FYCEICGRYFTQKGNLLRHIKL [46F_47Y_49E_50I_52G_53R_54Y_55F_67L_, Q9UKT9]	1.09	0.388	-0.525	-1.2
FKCNICGACFTQKGNLLRHIKL [46F_47K_49N_50I_52G_53A_54C_55F_67L_, Q9UKT9]	-1.31	-2.26	-2.53	-1.43
FYCNICGACFTQKGNLLRHIKL [46F_47Y_49N_50I_52G_53A_54C_55F_67L_, Q9UKT9]	2.86	3.15	1.94	0.278
FRCNICGACFTQKGNLLRHIKL [46F_47R_49N_50I_52G_53A_54C_55F_67L_, Q9UKT9]	-1.25	-0.613	0.532	0.406
FWCNICGACFTQKGNLLRHIKL [46F_47W_49N_50I_52G_53A_54C_55F_67L_, Q9UKT9]	2.95	3.36	1.98	0.445
FQCNICGACFTQKGNLLRHIKL [46F_47Q_49N_50I_52G_53A_54C_55F_67L_, Q9UKT9]	-0.735	1.82	1.65	3.38
FSCNICGACFTQKGNLLRHIKL [46F_47S_49N_50I_52G_53A_54C_55F_67L_, Q9UKT9]	0.632	1.69	2.11	1.06

— the supplement of paper PMC12645437, “Orthogonal IMiD-Degron Pairs Induce Selective Protein Degradation in Cells” (ACS Chemical Biology, 2025)
